Results as given in PubChem BioAssay AID1159580 (chemical genetic matrix, 2015).
Several values for one entry are separate records, joined by “and”; a condition that tells them apart may be missing. Equal entries are not always repeated. The campaign covered roughly 5,500 compounds. About 2,000 (36%) were called active. Inconclusive results (about 18%) are left out. No stated cut-off is given here; in the data, active means normalized growth mostly below about 0.91 (no sharp cut-off); inconclusive means no clear call, values can overlap the other calls; inactive means mostly above about 0.92. Some of the results follow.

Test: chemical genetic growth profiling, strain panel (AID 1159580);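 further: tested at 20 µM; growth read once vehicle control cultures reached saturation at 30 °C; 1 = growth at the plate median or of vehicle wells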
Settings: S. cerevisiae deletion strains, growth OD

Measured: normalized growth

CC(=O)OCC1=C(C(=O)O)N2C(=O)[C@@H](NC(=O)CSc3ccncc3)[C@H]2SC1
inactive: locus YAL013W, strain DEP1, stronger effect = lower value 0.988 | locus YAL021C, strain ccr4, stronger effect = lower value 1.02 | locus YAL026C, strain drs2, stronger effect = lower value 1.02 | locus YAL030W, strain snc1, stronger effect = lower value 1 | locus YBL061C, strain skt5, stronger effect = lower value 1.04 | locus YBR009C, strain hhf1, stronger effect = lower value 1.01 | locus YBR021W, strain FUR4, stronger effect = lower value 1.02 | locus YBR023C, strain chs3, stronger effect = lower value 1.04 | locus YBR171W, strain sec66, stronger effect = lower value 1.02 | locus YBR229C, strain ROT2, stronger effect = lower value 0.95 | locus YBR231C, strain swc5, stronger effect = lower value 1.04 | locus YBR279W, strain paf1, stronger effect = lower value 1.03 | locus YCL011C, strain gbp2, stronger effect = lower value 1.01 | locus YCL016C, strain dcc1, stronger effect = lower value 1.02 | locus YCL029C, strain bik1, stronger effect = lower value 1 | locus YCL061C, strain MRC1, stronger effect = lower value 1.01 | locus YCL069W, strain vba3, stronger effect = lower value 1.02 | locus YCR088W, strain abp1, stronger effect = lower value 1.02 | locus YDL005C, strain med2, stronger effect = lower value 1.02 | locus YDL035C, strain GPR1, stronger effect = lower value 0.959 | locus YDL040C, strain nat1, stronger effect = lower value 1.02 | locus YDL074C, strain BRE1, stronger effect = lower value 1 | locus YDL101C, strain DUN1, stronger effect = lower value 0.988 | locus YDL185W, strain tfp1, stronger effect = lower value 0.966 | locus YDL192W, strain arf1, stronger effect = lower value 0.984 | locus YDR001C, strain nth1, stronger effect = lower value 1.02 | locus YDR069C, strain doa4, stronger effect = lower value 1.04 | locus YDR101C, strain arx1, stronger effect = lower value 0.976 | locus YDR137W, strain rgp1, stronger effect = lower value 1 | locus YDR159W, strain sac3, stronger effect = lower value 1.03 | locus YDR162C, strain NBP2, stronger effect = lower value 0.946 | locus YDR195W, strain ref2 1.03 | locus YDR297W, strain sur2, stronger effect = lower value 1.02 | locus YDR318W, strain mcm21, stronger effect = lower value 0.99 | locus YDR334W, strain swr1, stronger effect = lower value 1.01 | locus YDR335W, strain msn5, stronger effect = lower value 1.03 | locus YDR388W, stronger effect = lower value 0.988 | locus YDR392W, strain spt3, stronger effect = lower value 0.957 | locus YDR502C, strain sam2, stronger effect = lower value 0.998 | locus YEL003W, strain gim4, stronger effect = lower value 1.03 | locus YEL037C, strain rad23, stronger effect = lower value 1 | locus YEL061C, strain CIN8 (second series), stronger effect = lower value 1.05 | locus YEL061C, strain CIN8, stronger effect = lower value 0.99 | locus YER015W, strain faa2, stronger effect = lower value 1.01 | locus YER016W, strain bim1, stronger effect = lower value 1.03 | locus YER110C, stronger effect = lower value 0.991 | locus YER111C, strain swi4, stronger effect = lower value 0.997 | locus YER155C, strain BEM2 (second series), stronger effect = lower value 0.992 | locus YER155C, strain BEM2, stronger effect = lower value 0.994 | locus YER167W, strain BCK2, stronger effect = lower value 0.995 | locus YFR010W, strain ubp6, stronger effect = lower value 1.02 | locus YGL078C, strain dbp3, stronger effect = lower value 0.995 | locus YGL086W, strain mad1, stronger effect = lower value 0.981 | locus YGL167C, strain pmr1, stronger effect = lower value 1.03 | locus YGL173C, strain kem1, stronger effect = lower value 1.03 | locus YGL227W, strain vid30, stronger effect = lower value 1.01 | locus YGL240W, strain doc1, stronger effect = lower value 1.03 | locus YGL248W, strain PDE1, stronger effect = lower value 1.01 | locus YGL253W, strain hxk2, stronger effect = lower value 1.02 | locus YGR078C, strain PAC10, stronger effect = lower value 0.989 | locus YGR135W, strain pre9, stronger effect = lower value 1.04 | locus YGR252W, strain gcn5, stronger effect = lower value 1.02 | locus YHR013C, strain ard1, stronger effect = lower value 1.03 | locus YHR027C, strain rpn1, stronger effect = lower value 1.02 | locus YHR030C, strain SLT2, stronger effect = lower value 0.983 and 0.995 | locus YHR079C, strain IRE1 (second series), stronger effect = lower value 0.997 | locus YHR079C, strain IRE1, stronger effect = lower value 1.01 | locus YHR094C, strain hxt1, stronger effect = lower value 0.991 | locus YHR129C, strain ARP1, stronger effect = lower value 0.984 | locus YHR142W, strain chs7, stronger effect = lower value 1.03 | locus YHR200W, strain rpn10, stronger effect = lower value 0.984 | locus YIL066C, strain RNR3, stronger effect = lower value 0.969 | locus YIL073C, strain SPO22, stronger effect = lower value 1.03 | locus YIL125W, strain kgd1, stronger effect = lower value 0.984 | locus YIR030C, strain dcg1, stronger effect = lower value 0.993 | locus YJL092W, strain hpr5, stronger effect = lower value 1.02 | locus YJL095W, strain BCK1 (second series), stronger effect = lower value 1.02 | locus YJL095W, strain BCK1, stronger effect = lower value 1.05 and 0.991 | locus YJL115W, strain asf1, stronger effect = lower value 1.03 | locus YJL129C, strain trk1, stronger effect = lower value 1.01 | locus YJL134W, strain LCB3, stronger effect = lower value 0.991 | locus YJL154C, strain vps35, stronger effect = lower value 1.02 | locus YJL164C, strain tpk1, stronger effect = lower value 1.01 | locus YJL166W, strain qcr8, stronger effect = lower value 1.03 | locus YJL168C, strain set2, stronger effect = lower value 0.99 | locus YJL187C, strain SWE1 (second series), stronger effect = lower value 1 | locus YJL187C, strain SWE1, stronger effect = lower value 1.02
